Consider 36 compounds from ChEMBL document CHEMBL3433997, “St. Jude Leishmania screening dataset” (2016).

Holding throughout (type): functional
Experiment [1] concerns the target Solute carrier family 2, facilitated glucose transporter member 1 (Homo sapiens) (UniProt P11166). Description: ST_JUDE_LEISH: Cytotoxicity at 2uM final concentration against transgenic Leishmania Mexicana promastigotes LmGLUT1 that are glucose transport deficient and complemented with the human glucose transporter GLUT1. Activity is measured by DNA content using SYBR green in vitro.

Experiment [2] addresses Hexose transporter 1 (Plasmodium falciparum) (UniProt O97467). Kind of experiment: ST_JUDE_LEISH: Cytotoxicity at 2uM final concentration against transgenic Leishmania Mexicana promastigotes LmPfHT that are glucose transport deficient and complemented with the Plasmodium falciparum hexose transporter. Activity is measured by DNA content using SYBR green in vitro.
Experiment [3] deals with Glucose transporter (Leishmania mexicana) (UniProt O61059). Kind of experiment: ST_JUDE_LEISH: Cytotoxicity at 2uM final concentration against transgenic Leishmania Mexicana promastigotes LmGT2 that are glucose transport deficient and complemented with the L. Mexicana glucose transporter 2. Activity is measured by DNA content using SYBR green in vitro.

Sequence of Solute carrier family 2, facilitated glucose transporter member 1 (Homo sapiens) (P11166 whole entry): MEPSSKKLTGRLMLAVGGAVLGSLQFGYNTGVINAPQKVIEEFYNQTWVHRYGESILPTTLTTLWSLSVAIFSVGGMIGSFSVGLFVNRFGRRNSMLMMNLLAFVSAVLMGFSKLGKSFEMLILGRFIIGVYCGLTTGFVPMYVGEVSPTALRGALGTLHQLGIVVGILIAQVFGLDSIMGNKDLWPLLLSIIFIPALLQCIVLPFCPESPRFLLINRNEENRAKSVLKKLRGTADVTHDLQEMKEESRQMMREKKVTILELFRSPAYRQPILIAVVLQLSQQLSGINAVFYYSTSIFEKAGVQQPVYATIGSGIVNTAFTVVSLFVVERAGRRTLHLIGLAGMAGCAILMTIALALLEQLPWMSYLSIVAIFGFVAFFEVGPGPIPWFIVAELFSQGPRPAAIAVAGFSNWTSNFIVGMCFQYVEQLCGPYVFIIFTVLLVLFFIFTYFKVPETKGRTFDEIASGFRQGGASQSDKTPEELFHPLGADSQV

`CN1CCCN(Cc2ccc(-c3cccc(NC(=O)c4ccc(F)cc4)c3)cc2)CC1`: the inhibition (as a rule, the relative decrease from the control value, in per cent) in experiment [1] amounted to 19.9%; in experiment [2] it was 13.8%; in experiment [3], 12.4%.
`CCCC(CNCc1ccccc1)CNc1cc(=O)c2ccccc2[nH]1` (stereo not drawn): the inhibition is -0.08% in experiment [1], -3.44% in experiment [2] and -0.73% in experiment [3].
Take `CCN(CCCN1CCCCC1)c1cc(C)nc(Nc2cc(C)ccc2C)n1`: the figures for the inhibition in experiment [1], in experiment [2] and in experiment [3] were -1.92%, 0.68% and -0.58%, respectively.
Regarding `N#Cc1ccc2[nH]cc(CN3CCC4(CC3)CN(CCNCc3ccccc3)C(=O)O4)c2c1`, the inhibition is 4.35% in experiment [1], 4.4% in experiment [2] and -0.76% in experiment [3].
`CC(C)CCN1CCCN(Cc2ccc(C(=O)NCc3ccc(Cl)cc3)cc2)CC1`: the inhibition was 2.09% in experiment [1], 0.59% in experiment [2] and -0.7% in experiment [3].
In the case of `CN(C)CCN(C)Cc1ccc(-c2ccc(NC(=O)c3cccc(C#N)c3)cc2)cc1`, the inhibition turned out to be 3.64% in experiment [1], 2.58% in experiment [2] and 0.19% in experiment [3].
For `CCN(CC)CCOc1ccc(C(O)(C#CC(O)(c2ccc(Br)cc2)c2ccc(OCCN(CC)CC)cc2)c2ccc(Br)cc2)cc1` (stereo not drawn), the figures for the inhibition in experiment [1], in experiment [2] and in experiment [3] were 4.97%, 5% and 3.37%, respectively.
`O=C(NC1CCN(Cc2ccccc2)CC1)c1ccc(-c2nc3cc(F)c(F)cc3[nH]2)s1`: the figures for the inhibition in experiment [1], in experiment [2] and in experiment [3] were 3.16%, 3.84% and 5.72%, respectively.
As for `O=C(Nc1cccc(N2CCC(NCCCc3ccncc3)CC2)c1)c1cccc(C(F)(F)F)c1`, the inhibition in experiment [1] was 3.33%; in experiment [2], 5.68%; in experiment [3], 4.83%.
As to `CN1CCC(NCc2ccc(-c3cccc(S(=O)(=O)NCC4CCCO4)c3)cc2)CC1` (stereo not drawn), the inhibition was found to be 0.62% in experiment [1], 3.18% in experiment [2] and 6.61% in experiment [3].
In the case of `Cc1cccc(CN2CCCN(Cc3cccc(C(=O)Nc4ccc(C(C)(C)C)cc4)c3)CC2)c1`, the inhibition was found to be 3.43% in experiment [1], 2.22% in experiment [2] and 1.26% in experiment [3].
Consider `COc1ccc(C(=O)CCC(=O)N(Cc2ccc(-c3ccc(CNCCc4ccc(S(C)(=O)=O)cc4)cn3)cc2)Cc2ccc3c(c2)OCO3)cc1F`, for which the inhibition is 1.12% in experiment [1], -0.05% in experiment [2] and -0.58% in experiment [3].
In the same order, the values of `CC(C)CN1C(=O)c2ccccc2C(C(=O)Nc2cccc(C#N)c2)C1c1cccs1` (stereo not drawn) are -0.23%, -1.39% and -1%.
The like results for `c1ccc(Oc2ccc(Nc3ccnc4ccc(-c5ccccn5)cc34)cc2)cc1` were, in that order, 2.62%, 4.16% and 3.02%.
In the same order, the values of `CN(C)C(=O)c1cccc(COc2ccc(N3C(N)=NC(N)=NC3(C)C)cc2Cl)c1` are 1.73%, 1.77% and -0.58%.
For the compound `O=C(Cc1c[nH]cn1)Nc1ccc(-c2cccc(-c3nc4cc(F)ccc4[nH]3)c2)cc1`, the inhibition in experiment [1] was 1.49%; in experiment [2] it was 4.07%; in experiment [3], 2.01%.
In the same order, the values of `Cc1[nH]c(C)c(-c2ccc(OCc3ccccc3C(F)(F)F)nc2)c(=O)c1Br` are 4.88%, 6.13% and 1.94%.
In the case of `Oc1cccc(Nc2ccnc3cc(-c4cc5ccccc5o4)ccc23)c1`, the figures for the inhibition in experiment [1], in experiment [2] and in experiment [3] were -0.71%, -0.27% and -2.34%, respectively.
As for `COc1ccc(CC2(CO)CCN(Cc3ccc(O)c(Cl)c3)CC2)cc1`, the inhibition in experiment [1] is 9.35%; in experiment [2], 7.92%; in experiment [3], 5.84%.
As to `CCOc1cc(CC)ccc1C1CCN(CCN2CCC(NC(=O)c3ccc(-c4ccc(C(C)=O)cc4)cc3)CC2)CC1`, the inhibition was found to be 1.17% in experiment [1], 1.9% in experiment [2] and 1.24% in experiment [3].
Regarding `Cc1ccc(C)c(-n2c(SCC(=O)Nc3ccc(C(N)=O)cc3)nnc2-c2cccc(Cl)c2)c1`, the inhibition was found to be 11.3% in experiment [1], 11.6% in experiment [2] and 10.4% in experiment [3].
On to `O=C(Cc1c[nH]cn1)Nc1cccc(-c2ccc(-c3nc4cc(C(F)(F)F)ccc4[nH]3)s2)c1`, for which the inhibition in experiment [1] was -5.22%; in experiment [2], -3.59%; in experiment [3], -0.81%.
The like results for `Fc1ccc2c(NN=Cc3ccc(Cl)cc3)ccnc2c1` were, in that order, 10.8%, 10.9% and 6.76%.
`CCN(CC)c1nc(-c2ccccc2)cc(-c2ccccc2)c1C#N`: the inhibition was 1.31% in experiment [1], 1.62% in experiment [2] and -0.21% in experiment [3].
As for `CCNc1cc(C(=O)NC(Cc2ccccc2)C(O)CNC2CCSCC2)cc(N2CCCC2=O)c1` (stereo not drawn), the inhibition was 3.69% in experiment [1], 3.13% in experiment [2] and 4% in experiment [3].
Take `CN(C)CCCN1CCN(C(=O)c2cccc(-c3noc(C(F)(F)F)n3)c2)CC1`: the inhibition in experiment [1] came to 2.61%; in experiment [2], 3.52%; in experiment [3] it was 3.7%.
For `Cc1cccc2nc(-c3cccc(-c4ccc(NC(=O)c5ccncc5)cc4)c3)[nH]c12`, the inhibition amounted to 2.81% in experiment [1], 2.24% in experiment [2] and 2% in experiment [3].
`Cc1cccc(S(=O)(=O)Nc2cccc(CCN3CCC(N4CCCCC4)CC3)c2)c1`: the values for the inhibition in experiment [1], in experiment [2] and in experiment [3] were 3.99%, -1.11% and 0.97%, respectively.
In the same order, the values of `N#Cc1ccc(-c2ccc(OCC(O)CN3CCCN(Cc4cccc(O)c4Cl)CC3)cc2)cc1` (stereo not drawn) are 4.04%, 0.72% and 1.67%.
The like results for `CC(=O)N[C@H](C(=O)Nc1ccc(-c2ccc(-c3nc4cc(C(F)(F)F)ccc4[nH]3)cc2)cc1)C(C)C` were, in that order, 4.54%, 3.08% and 0.17%.
In the same order, the values of `Cc1ccc(O)c(-c2cc(C(=O)Nc3ccc(S(=O)(=O)N4CCCC(C)C4)cc3)[nH]n2)c1` (stereo not drawn) are -0.03%, -0.51% and 0.63%.
For `O=C(NCCN1CCOCC1)c1ccc(-c2ccc(CNCCCc3ccccc3)cc2)nc1`, the inhibition was -1.5% in experiment [1], -3% in experiment [2] and -0.47% in experiment [3].
Consider `CCCC(=O)Nc1ccc(OCCCN(Cc2ccccc2OC(F)(F)F)c2ccc(C#N)c(C(F)(F)F)c2)cc1`, for which the inhibition in experiment [1] came out at 3.69%; in experiment [2] it was 9.22%; in experiment [3], 5.47%.
On to `CCCCCC(C)C(C)c1cc(O)c2c(c1)OC(C)(C)CC2c1cc[n+]([O-])cc1` (stereo not drawn), for which the inhibition in experiment [1] came to 3.19%; in experiment [2] it was 4.07%; in experiment [3] it was 4.64%.
Take `Cc1ccc(C(=O)N2CCc3cc4nccc(N5CCN6CCC[C@H]6C5)c4cc32)cc1`: the inhibition in experiment [1] came out at 1.81%; in experiment [2], 0.6%; in experiment [3], 1.55%.
As for `CCCCCCN(CCCCCC)CC(O)c1c(OC)ccc2ccccc12` (stereo not drawn), the inhibition in experiment [1] came to 3.35%; in experiment [2], 5.37%; in experiment [3], 5.56%.
